Laboratory results taken from PubChem BioAssay AID1259418 (Broad Institute, 2018).
The whole screen tested about 3,400 compounds, of which about 840 (25%) were called active. Another 11% or so got no clear call; they are omitted. Only a sample is shown. Measured potencies and affinities stand elsewhere. Unmarked numbers belong to inactive results.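 How the source made its calls: active means fitted half-maximal concentration of signal decrease at or below twice the sample's top tested concentration; inconclusive means flat curve between -70 and -30 percent, or poor fit; inactive means flat within 30 percent, signal rise, or potency above limit.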

assay: T. gondii growth inhibition with IFN-gamma, dose response, cell-based, ME49Luc, HeLa, luciferase, 72 h (AID 1259418); conditions: T. gondii ME49Luc in IFN-y HeLa, stronger effect = lower value, -100% = high-dose IFN-γ control wells; at 19.5 µM unless noted

| SMILES | max activity |
| --- | --- |
| CCOC(=O)c1cccc(NC(=O)Nc2ccc(-c3nc(-c4ccc(C)cc4C)co3)cc2)c1 | -3.92% [at 1.35 µM] |
| CCOc1ccc(-c2nc(CN3CCN(C(=O)Nc4cccc(C)c4C)CC3)c(C)o2)cc1 | -7.65% [at 0.68 µM] |
| O=C(CC1Nc2c3ccccc3nc(=S)n2C1=O)NCCc1ccccc1 (configuration not stated) | -10.8% [at 0.68 µM] |
| Cc1ccc(C)c(-c2coc(-c3ccc(NC(=O)NCc4cccc(F)c4)cc3)n2)c1 | 9.05% |
| Cc1oc(-c2cccc(Cl)c2)nc1CSc1nc2c(c(=O)[nH]1)CN(C(C)C)CC2 | 17.7% [at 0.68 µM] |
| COc1ccc(-c2nc(Nc3ccc(C)c(Cl)c3)c3ccccc3n2)cc1 | 13% [at 0.35 µM] |
| CCOc1ccc(Nc2nc(-c3ccc(OC)cc3)nc3ccccc23)cc1 | 9.36% |
| COc1ccc(-c2nc(Nc3ccc(Cl)cc3)c3ccccc3n2)cc1 | 10.4% [at 0.35 µM] |
| COc1ccc(-c2nc(Nc3ccc(F)cc3)c3ccccc3n2)cc1 | -11.2% [at 2.6 µM] |
| O=C(Cc1cccc(F)c1)N1CCC2(CC1)Nc1cc(F)ccc1-n1cccc12 | -7.02% [at 2.6 µM] |
| CCOc1ccccc1CNc1nc(-c2ccc(Cl)cc2)nc2ccccc12 | 22.2% |
| COc1ccccc1NC(=O)Nc1ccc(-c2nc(-c3ccccc3)co2)cc1 | 62.5% [at 10 µM] |
| COc1cccc(CC(=O)Nc2ccc(-c3nc(-c4cc(C)ccc4C)co3)cc2)c1 | -7.87% |
| CCC(C)Nc1nc(-c2ccc(Cl)cc2)nc2ccccc12 (configuration not stated) | -11.3% [at 10 µM] |
| CCCNC(=O)[C@H]1[C@H](CO)[C@H]2Cn3c(ccc(C4=CCCCC4)c3=O)[C@H]2N1Cc1ccccc1F | 16.8% [at 10 µM] |
| CN1[C@@H]2c3ccc(/C=C/c4ccccc4)c(=O)n3C[C@H]1[C@H](CO)[C@H]2C(=O)NC1Cc2ccccc2C1 | 43.1% [at 5 µM] |
| O=C(CCn1cnc2cc(-c3noc(CCc4c[nH]c5ccccc45)n3)ccc21)N1CCCC1 | -14.5% [at 0.16 µM] |
| O=C(CCn1cnc2cc(-c3noc(-c4cccc5[nH]ccc45)n3)ccc21)N1CCCC1 | -15.6% [at 0.35 µM] |
| COc1ccc(NC(=O)Nc2ccc(-c3nc(-c4ccc(C)cc4)co3)cc2)cc1 | 43.2% [at 10 µM] |
| CC(C)NC(=O)N1CCC2(CC1)OCCN(CCO)c1ccccc12 | 20.9% |
| Cc1ccc(NC(=O)Nc2ccc(-c3nc(-c4ccccc4)co3)cc2)cc1 | 19.9% [at 0.16 µM] |
| N#Cc1ccc(-c2ccc3c(c2)[C@H]2[C@H](CCN2C(=O)C2CCCCC2)[C@@H](CO)N3)cc1 | 27.2% [at 10 µM] |
| COc1ccc(-c2nc(Cn3nnc(-c4nc(-c5ccc(Cl)cc5)no4)c3C)c(C)o2)cc1 | 6.38% |
| CCC(C(=O)N1CCC[C@@H]1C(=O)NCCc1csc(C)n1)c1ccccc1 (some centres not stated) | 9.81% [at 0.35 µM] |

| SMILES | max activity |
| --- | --- |
| COc1cc(-c2noc(-c3nnn(Cc4nc(-c5ccccc5)oc4C)c3C)n2)cc(OC)c1OC | 6.25% [at 0.35 µM] |
| COc1ccc2c(c1)NC1(CCN(C(=O)c3ccc(C)c(F)c3)CC1)c1cccn1-2 | 5.27% [at 0.68 µM] |
| Cc1ccccc1Cn1cccc1CNS(=O)(=O)c1ccc2c(c1)CCC(=O)N2 | 13.6% [at 2.6 µM] |
| O=C(CCC1N=C2c3ccccc3N=C(SCc3cccc(Cl)c3)N2C1=O)NCc1ccco1 (configuration not stated) | 24.8% [at 5 µM] |
| O=C(CC1N=C2c3ccccc3N=C(SCc3cccc(F)c3)N2C1=O)NCc1cccs1 (configuration not stated) | -23.9% [at 5 µM] |
| NC(=O)C1(N2CCCCC2)CCN(c2ncc(NC(=O)c3cccc(Cl)c3)cc2C(=O)O)CC1 | 5.69% |
| COc1ccc(-c2nc(N3CCc4ccccc43)c3ccccc3n2)cc1 | -12.2% [at 0.35 µM] |
| CCS(=O)(=O)N1CCC(C(=O)NCCc2csc(-c3cccs3)n2)CC1 | -17.6% |
| COc1ccc(-c2nc(Nc3ccc(F)cc3F)c3ccccc3n2)cc1 | 10.1% |
| Cc1ccc2c(c1C)-n1cccc1C1(CCN(C(=O)c3ccc(Br)cc3)CC1)N2 | 7.92% [at 0.16 µM] |
| COc1cc(C(=O)Nc2ccc(-c3nc(-c4ccc(C)cc4)co3)cc2)cc(OC)c1OC | 54.9% [at 10 µM] |
| C[C@H]1CN([C@@H](C)CO)C(=O)c2cccc(NC(=O)c3ccc(-c4nccs4)cc3)c2O[C@@H]1CN(C)C(=O)Nc1ccc(C(F)(F)F)cc1 | 30.7% [at 5 µM] |
| C[C@@H]1CN([C@@H](C)CO)C(=O)c2cccc(NC(=O)NC3CCCCC3)c2O[C@H]1CN(C)Cc1ccc(C(F)(F)F)cc1 | 7.51% |
| CCCN(CCC)c1nc(-c2ccc(Cl)cc2)nc2ccccc12 | 25.7% |
| COc1ccc(-c2nc(Cn3nnc(-c4nc(-c5cccc(F)c5)no4)c3C)c(C)o2)cc1 | 5.24% [at 10 µM] |
| CCOc1ccccc1NC(=O)Nc1ccc(-c2nc(-c3ccc(C)cc3)co2)cc1 | -10.4% |
| O=C(CC1CC1)N[C@H]1CN(C(=O)c2ccoc2)C[C@@H]2CCCO[C@H]21 | 19.7% |
| CCc1onc(C)c1C1CCCN1C(=O)c1cc(C(F)(F)F)nn1C (configuration not stated) | 5.66% [at 0.16 µM] |
| O=C(Nc1ccc(-c2nc(-c3ccccc3)co2)cc1)Nc1ccccc1Cl | 29.7% [at 10 µM] |
| NCCNC(=O)c1nc(-c2ccc(Br)o2)no1 | 8.96% [at 10 µM] |
| Cc1nc(-c2ccc(F)cc2)sc1-c1ccc(SCc2ccc(F)cc2)nn1 | 12.7% [at 5 µM] |
| COc1cccc(-c2nc(C)c(-c3ccc(SCc4ccc(C(F)(F)F)cc4)nn3)s2)c1 | 7.57% [at 0.16 µM] |
| COc1ccc(-c2nc(C)c(-c3ccc(SCc4c(F)cccc4Cl)nn3)s2)cc1 | 6.69% [at 0.16 µM] |
| COc1ccc(-c2nc(C)c(-c3ccc(SCc4ccc(C)cc4)nn3)s2)cc1 | 10.6% [at 2.6 µM] |

| SMILES | max activity |
| --- | --- |
| COc1cccc(-c2nc(C)c(-c3ccc(SCc4ccc(Br)cc4)nn3)s2)c1 | -17.9% |
| COc1cccc(-c2nc(C)c(-c3ccc(SCc4ccc(Cl)cc4Cl)nn3)s2)c1 | -7.13% [at 1.35 µM] |
| COc1cccc(-c2nc(C)c(-c3ccc(SCc4ccc(C)cc4)nn3)s2)c1 | 22.3% [at 10 µM] |
| Cc1nc(-c2ccc(F)cc2)sc1-c1ccc(SCc2c(F)cccc2Cl)nn1 | 12.7% [at 0.68 µM] |
| Cc1ccc(C)c(-c2coc(-c3ccc(NC(=O)Nc4cc(F)ccc4F)cc3)n2)c1 | 18.4% [at 0.16 µM] |
| CCOc1cc(C(=O)Nc2ccc3c(c2)CCC(=O)N3)cc(OCC)c1OCC | 7.32% |
| Cc1ccc(-c2coc(-c3ccc(NC(=O)CC(C)C)cc3)n2)cc1 | 33% |
| Clc1ccc(-c2nc(NCc3cccnc3)c3ccccc3n2)cc1 | -32.4% [at 0.35 µM] |
| COc1ccc(-c2nc3c(s2)CN(S(=O)(=O)c2cccs2)CC3)cc1 | 12.1% [at 0.16 µM] |
| O=S(=O)(c1cccs1)N1CCCCN2[C@H](C1)[C@@H](c1ccc(/C=C/c3ccccc3)cc1)[C@@H]2CO | 11.8% [at 10 µM] |
| COCCCN1CCc2nc(SCc3nc(-c4cccc(Cl)c4)oc3C)[nH]c(=O)c2C1 | 33.5% [at 0.35 µM] |
| O=C(NCC1CC1)C1CN(C(=O)c2ccoc2)CC12CCOCC2 (configuration not stated) | 17.9% [at 10 µM] |
| Cc1ccc(-n2ncc3c(NC4CCCCCCCCCCC4)ncnc32)c(C)c1 | 53.2% [at 10 µM] |
| Oc1[nH]c2ccccc2c1N=Nc1nc(Nc2ccccc2)nc(N2CCOCC2)n1 | 12.6% [at 10 µM] |
| CCN(CC)Cc1cn2c(n1)CN(C(=O)c1cnc(C)cn1)CC2 | -25.1% [at 10 µM] |
| CCc1nc(OCC(=O)Nc2cccc(C)c2C)c2ccccc2n1 | 34.5% |
| COc1ccccc1CNC(=O)CCC1N=C2c3ccccc3N=C(SCc3cc(=O)n4ccccc4n3)N2C1=O (configuration not stated) | -7.46% [at 0.16 µM] |
| CN1CCCN(C(=O)c2cc3c(c4ccccc4n3CC3CC3)n2S(C)(=O)=O)CC1 | 11.9% [at 5 µM] |
| CC(C)c1cc(C2CCCN2C(=O)c2cc(C(F)(F)F)nn2C)on1 (configuration not stated) | 9.25% [at 0.35 µM] |
| COc1ccc(NC(=O)CN2CCC3(CC2)N=C(c2ccc(F)cc2)C(=O)N3)cc1 | -27.9% [at 1.35 µM] |
| Cc1nc(CCNC(=O)[C@H]2CCCN2C(=O)c2cccc(Br)c2)cs1 | 23.4% [at 0.16 µM] |
| O=C(NCCc1csc(-c2ccccc2)n1)[C@H]1CCCN1C(=O)c1ccc(Br)cc1 | -11% [at 0.16 µM] |
| Cc1nc(CCNC(=O)[C@H]2CCCN2C(=O)c2ccc(F)cc2)cs1 | -9.63% [at 0.16 µM] |
| O=C(NCCc1csc(-c2ccccc2)n1)[C@H]1CCCN1C(=O)c1ccc(F)cc1 | -10.4% [at 0.16 µM] |
